Among all 1,300 compounds or so, fewer than 10 were called active. Roughly 3% stayed inconclusive and do not appear here. Calls follow the shape of the dose curve; as a rule, active = well fitted inhibition curve with a large enough effect; inconclusive = small, poorly fitted or top-dose-only effect; inactive = flat fitted curve, though single readings scatter. A selection follows.
Tested on: T1, 
T1 sequence (whole entry): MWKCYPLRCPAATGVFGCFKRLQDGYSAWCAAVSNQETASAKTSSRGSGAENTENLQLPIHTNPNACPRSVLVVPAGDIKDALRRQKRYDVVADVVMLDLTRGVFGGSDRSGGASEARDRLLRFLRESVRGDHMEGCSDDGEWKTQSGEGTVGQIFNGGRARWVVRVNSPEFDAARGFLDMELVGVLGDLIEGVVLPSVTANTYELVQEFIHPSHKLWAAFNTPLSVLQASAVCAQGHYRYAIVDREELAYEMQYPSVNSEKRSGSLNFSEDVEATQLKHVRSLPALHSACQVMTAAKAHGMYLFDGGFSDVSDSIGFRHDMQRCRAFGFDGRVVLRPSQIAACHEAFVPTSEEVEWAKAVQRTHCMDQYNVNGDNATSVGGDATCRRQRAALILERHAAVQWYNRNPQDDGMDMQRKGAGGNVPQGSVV
Assay: qHTS of Trypanosoma Brucei Inhibitors: LOPAC Validation (AID 624147)

| Compound | outcome |
| --- | --- |
| N.N.[Cl][Pt][Cl] | active |
